hcGAS lum – Primary biochemical luminescence assay for human cyclic GMP-AMP synthase inhibitors; recombinant h-cGAS, ATP depletion, Kinase-Glo luminescence; inhibition, % at 12.5 µM; 0.081% of 290,000 active; AID 1259398, 2018;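 further: 0% = vehicle reaction and 100% = reaction without DNA for no activity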
NPYLR7 agonist – agonists of mosquito NPYLR7 receptor, primary screen, cell-based, Aedes aegypti, calcium fluorescence, mosquito biting behavior | AID 1259423, 2018 | Aedes aegypti neuropeptide Y-like receptor 7 (NPYLR7) | HEK293T NPYLR7/Galpha15, GCaMP6s calcium fluorescence | activation, % at 10 µM | 0.15% of 270,000 active; in the data active means activation above about 40%;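 further: 0% = vehicle and 100% = reference agonist at the receptor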
mcGAS lum – cyclic GMP-AMP synthase inhibitors, mouse, primary biochemical chemiluminescence; inhibition, % at 12.5 µM; Q8C6L5; recombinant cGAS, Kinase-Glo ATP depletion luminescence; 0.15% of 160,000 active;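 further: 0% = negative control wells and 100% = reference inhibitor with no enzyme activity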
Target sequence (Q8C6L5 whole entry, looked up): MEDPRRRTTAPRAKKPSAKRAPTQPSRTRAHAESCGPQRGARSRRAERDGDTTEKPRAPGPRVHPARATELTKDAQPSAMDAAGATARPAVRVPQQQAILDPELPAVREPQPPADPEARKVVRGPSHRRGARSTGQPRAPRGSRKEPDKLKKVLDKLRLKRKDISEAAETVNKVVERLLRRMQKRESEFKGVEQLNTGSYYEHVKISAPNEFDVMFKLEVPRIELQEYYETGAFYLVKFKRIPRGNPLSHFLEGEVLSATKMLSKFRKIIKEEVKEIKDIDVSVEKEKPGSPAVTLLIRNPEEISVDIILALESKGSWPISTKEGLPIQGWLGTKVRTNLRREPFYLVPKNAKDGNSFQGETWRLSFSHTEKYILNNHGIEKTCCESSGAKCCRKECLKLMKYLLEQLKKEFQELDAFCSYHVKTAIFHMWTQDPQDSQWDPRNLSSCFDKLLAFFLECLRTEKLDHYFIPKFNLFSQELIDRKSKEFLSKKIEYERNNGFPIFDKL
* = called active by the depositor; . = no result shown; ! = not confirmed by another sample. Hits are enriched below; roughly 0.3% of the tested compounds scored in any of these assays. Unless noted, no stated cut-off is given here; in the data, active means inhibition above about 40%; inactive means the rest.

SMILES	hcGAS lum	NPYLR7 agonist	mcGAS lum
CCCN(Cc1ccsc1)CC(O)COc1ccccc1 (centres undefined)	-4	27	41*
c1cncc(OCCCn2ccnc2-c2cccc3nonc23)c1	4	-3	.
O=S(=O)(Nc1cccc(-c2nc3ccccc3s2)c1)c1ccc(F)c(F)c1	-4	-2	-5
CCN(C(=O)NC(C)c1csc(C)n1)C1CCCCC1 (centres undefined)	-4	12	.
Cc1ccc(CNc2ccc(N3CCN(C)CC3)nc2)c(C)c1	-11	20	.
CN1CCC(=C2c3ccccc3Sc3ccccc32)CC1	-3	54*!	-5
CCOC(=O)c1[nH]c2c([N+](=O)[O-])cc(OCC)cc2c1CCN1C(=O)c2ccccc2C1=O	-2	-7	69*
CC(C)(C)C1CCc2sc(C(=O)N3CCNC(=O)C3)cc2C1 (centres undefined)	-11	6	93*
O=C(O)c1cc2c(ccc3ccccc32)oc1=O	16	-6	42*
Cc1cc(O)c(CN2CCN(C)CC2)c2c1C(=O)/C(=C/c1ccncc1)O2	-3	26	-2
CCC1(CC)CCN(C(=O)c2cc(CN3CCCC(O)C3)on2)C1 (centres undefined)	-8	0	.
Cc1cc(C)c(N=Nc2c(C)[nH]n(-c3nc(-c4ccc(Br)cc4)cs3)c2=O)c(C)c1	1	-6	-5
O=c1[nH]c2ccc(S(=O)(=O)Nc3ccccc3Oc3ccccc3Cl)cc2o1	10	13	.
CCN1C(=S)NC(c2ccc(NS(C)(=O)=O)cc2)C(C(=O)OC)=C1C (centres undefined)	-1	14	-2
COc1ccc(NC(=O)CN2C(=O)c3ccccc3NC23CCN(C)CC3)cn1	-12	49*	.
COc1cc(C=C(C#N)S(=O)(=O)c2cc(Cl)ccc2Cl)cc(Br)c1O	-5	66*	.
CCOC(=O)Cc1c(C)nc2ncnn2c1N1CCN(Cc2cccnc2)CC1	-3	.	-5
CCCn1c2c(c(=O)n(C)c1=O)C(=O)C(=Cc1ccc(N(C)C)cc1)N2	-2	259*	-5
CC(C)c1nc(CC(=O)NCc2ccc(C#N)cc2)cs1	-2	-1	-6
O=C(O)CSc1ccc2c3c(cccc13)C(=O)c1ccccc1-2	76*	94*	66*
O=C(NNC1c2ccccc2-c2ccccc21)c1ccccc1	-5	-3	-18
CN1C(=S)N(C2CCCCC2)C(=O)/C1=C\c1ccc2c(c1)OCO2	-3	46*	-8
CCCCN(Cc1ccco1)C(=O)c1coc2c1C(=O)CCC2	0	-4	.
Cc1cccc(C)c1Nc1nnc(C(O)c2cccs2)s1 (centres undefined)	-3	2	-7
COc1cc(C=C2Oc3cc(O)ccc3C2=O)cc(OC)c1OC	-8	83*	.
SMILES	hcGAS lum	NPYLR7 agonist	mcGAS lum
OC[C@H]1O[C@@H](n2cnc3c(NC4CCCC4)nc(Cl)nc32)[C@@H](O)C1O (some centres undefined)	-3	13	.
CCCc1nn2c(N)c(C=C3C=CC(=O)C=C3)c(=O)nc2s1	13	-4	.
O=c1oc2cc(O)ccc2cc1-c1nc2ccccc2s1	-2	140*	-3
O=C(NN=Cc1ccccc1C(F)(F)F)c1cnccn1	1	-5	55*
O=C1c2c(O)ccc(O)c2C(=O)c2c(NCCNCCO)ccc(NCCNCCO)c21	42*!	-5	76*
Cc1ccc(CN(C)C(=O)C2CC(C(C)C)=NO2)o1 (centres undefined)	-5	-2	.
c1ccc(C2=Nc3ncnn3C(c3ccccc3)C2)cc1 (centres undefined)	5	1	1
CC(C)(C)/[N+]([O-])=C/c1ccc(S(=O)(=O)O)cc1S(=O)(=O)O	-3	-10	.
O=C(Nc1cccc(-c2nnco2)c1)C1CCCCC1	-6	86*	.
COCc1c(Br)c(C)nc(OCC(=O)N/N=C\c2ccc(OC)cc2OC)c1C#N	-7	-8	-6
O=C(CN1CCOc2ccccc2C1)NCCc1nc2c(s1)CCC2	-4	.	.
O=C(CSc1nc(=O)n(CCCO)c2c1CCCC2)Nc1cccc([N+](=O)[O-])c1	-6	-3	47*
COc1ccc2c(c1OC)C(=O)N(c1cccc(Cl)c1)C2=O	-7	10	.
COc1cccc(CN(Cc2ccc(F)cc2)CC(O)COc2ccccc2)c1 (centres undefined)	-4	39	76*
Cc1cc(N)nc(SCc2cccc([N+](=O)[O-])c2)n1	-1	4	.
CCN(CC)CCNc1cc(C)nc2cc(-c3ccc(OC)c(OC)c3)nn12	-8	4	-7
COc1ccc(CCN(C)C(=O)c2ccc3c(c2)OCCO3)cc1OC	4	-5	.
N#Cc1c(-c2ccccc2)cc(=O)n2c1[nH]c1ccccc12	1	4	.
CN(CCCNC(=O)c1ccccc1-c1ccc(C(F)(F)F)cc1)c1ccccc1	-5	6	-6
COc1cccc(-n2c(O)c(C=Nc3cc(OC)ccc3OC)c3ccccc3c2=O)c1	-3	52*	-6
O=S(=O)(c1ccccc1)c1cnc2ccccc2c1Nc1ccccc1	-5	3	-4
S=c1[nH]nc(-c2cccs2)o1	2	-2	.
CCc1nc2ccc(C(=O)N3CCNC(=O)C3)cn2c1N(C)Cc1ccc(Cl)cc1	-1	-6	2
CS(=O)(=O)/C(C#N)=C/c1cnc2ccc(Br)cn12	88*	1	-7
COc1cc(NS(=O)(=O)NCc2ccccc2)cc(OC)c1	-5	6	.
SMILES	hcGAS lum	NPYLR7 agonist	mcGAS lum
CN(Cc1cccs1)C(=O)CSc1nc2ncc(Cl)cc2[nH]1	-5	2	-16
CCOc1cc(C=C(C#N)S(C)(=O)=O)ccc1OC	-5	6	-5
O=C1NC(=S)SC1=Cc1cc(Cl)c2c(c1)OCO2	14	3	38
CCOC(=O)CN1C(=O)SC(=Cc2ccc(Br)o2)C1=O	-8	-2	-5
Cc1c2ccccc2[nH]c2c1oc1cc(=O)ccc12	-6	13	.
CCN(CC)c1ccc2cc(C(N)=O)/c(=N\NC(N)=S)oc2c1	-7	130*	3
O=C(NCc1ccccn1)c1cc2c(ccc3ccccc32)oc1=O	-6	11	.
CCn1nc(C)c(NC(=O)CN(C)C(C)c2ccon2)c1C (centres undefined)	-3	3	.
Brc1cc2c(cc1CSc1nnnn1C1CC1)OCCO2	-3	7	.
CN1C(=O)C(=Cc2ccc(O)cc2)SC1=S	4	18	.
COc1cc(C=C(C#N)S(=O)(=O)c2cc(Br)ccc2Br)ccc1O	-2	170*	.

Screening results deposited in PubChem BioAssay by Fisher Drug Discovery Resource Center.
